Screening data: PubChem, National Center for Advancing Translational Sciences (NCATS)
This is a sample that favours compounds with a hit; in the whole collection about 7.5% have one here.
Rab9 promoter act = qHTS Assay for Rab9 Promoter Activators; Huh7 Rab9 promoter-luciferase reporter, luminescence, 24 h; Potency, µM (top dose mostly 9.22 µM), without a hit: top-dose activation, negative = inhibition, usual class: activators; 320,000 tested, 2.8% active; note: % of control where 0% means no effect; nearly all actives have a fitted effect of over 60% in size
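Huh7 reporter line, Rab9 promoter upstream of luciferase. Compound exposure 24 h at 37 °C in reduced-serum medium with 10% FBS. Read-out: luminescence.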
FLuc counter = qHTS profiling assay for firefly luciferase inhibitor/activator using purifed enzyme and Km concentrations of substrates (counterscreen for miR-21 project) | Luciferin 4-monooxygenase (Photinus pyralis), P08659 | purified FLuc, Km substrates, luminescence inhibition | Potency, µM (highest dose often 57.5 µM), inactives show at the top dose activity change, negative = inhibition, actives largely listed as inhibitors | 360,000 tested, 6.9% active | AID 588342, 2011;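 note: plate controls were vehicle for no effect and reference inhibitor for full effect; nearly all actives have a fitted effect of over 55% in size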
Target sequence (P08659 whole entry, looked up): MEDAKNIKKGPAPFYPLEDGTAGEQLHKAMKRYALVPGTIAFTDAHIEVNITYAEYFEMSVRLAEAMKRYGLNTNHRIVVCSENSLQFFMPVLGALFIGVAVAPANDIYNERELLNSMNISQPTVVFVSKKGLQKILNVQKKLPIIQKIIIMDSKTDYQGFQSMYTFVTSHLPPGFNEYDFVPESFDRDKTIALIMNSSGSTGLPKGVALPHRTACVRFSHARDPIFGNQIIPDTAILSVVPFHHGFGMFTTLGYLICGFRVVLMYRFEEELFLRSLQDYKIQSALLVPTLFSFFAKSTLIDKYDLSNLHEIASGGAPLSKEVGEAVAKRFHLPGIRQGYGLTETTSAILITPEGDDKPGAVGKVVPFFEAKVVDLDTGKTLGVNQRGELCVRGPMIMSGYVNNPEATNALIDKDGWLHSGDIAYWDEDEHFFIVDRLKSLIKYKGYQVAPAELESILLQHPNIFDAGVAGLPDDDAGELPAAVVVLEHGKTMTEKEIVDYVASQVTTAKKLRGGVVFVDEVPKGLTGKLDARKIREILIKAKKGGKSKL
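Purified P. pyralis luciferase, 10 nM final, with Km-level 10 uM D-luciferin and 10 uM ATP in 50 mM Tris acetate pH 7.5, 10 mM Mg acetate, 0.01% Tween-20, 0.05% BSA; 6-point qHTS titration about 60 µM downward; luminescence read.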
SMN2 splice up = qHTS Assay for Enhancers of SMN2 Splice Variant Expression | 210,000 tested, 2.8% active | AID 1458, 2008 | HEK293 SMN2-luciferase splicing reporter, luminescence, 30-36 h | Potency, µM (top dose mostly 46.1 µM), inactives show at the highest dose activity change, positive = activation, usual class: activators; note: % of control where 0% means no effect; nearly all actives have a fitted effect of over 55% in size
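qHTS luciferase splicing reporter: luminescence rises when SMN2 exon 7 is included in transfected HEK293 cells. Compound exposure lasted 30-36 h at 37C, with 4.5 mM final sodium butyrate as control, followed by a ONE-Glo read.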
NPC1 prom act = qHTS Assay for NPC1 Promoter Activators; Potency, µM (titrated, usually from 9.22 µM), inactives show top-dose activation, usual class: activators; Huh7 NPC1 promoter luciferase reporter, 24 h; 320,000 tested, 2.4% active; note: % of control where 0% means no effect; nearly all actives have a fitted effect of over 60% in size
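Luciferase expression driven by the NPC1 promoter was measured in stably transfected Huh7 cells after a 24 h compound incubation, using a luciferase reagent and a luminescence read.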
ELG1 genotoxic = qHTS screen for small molecules that induce genotoxicity in human embryonic kidney (HEK293T) cells expressing luciferase-tagged ELG1. HEK293T ELG1-luciferase reporter, luminescence, 16 h. Potency, µM (titrated, usually from 46 µM), without a hit: top-dose activity change, positive = activation, most hits filed as activators. 330,000 tested, 1.3% active. AID 504466, 2011; note: % of control where 0% means no effect; nearly all actives have a fitted effect of over 60% in size
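Screening used a luciferase reporter fused to human ELG1 in HEK293T cells. Luminescence was read on a CCD plate imager after 16 hr exposure and 30 min ONE-Glo incubation.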
* = called active by the depositor; ? = inconclusive; . = not tested or not shown; [ ] = remark or other dose. Calls come from the whole dose curve; as a rule, active = well fitted curve in the direction sought with a large enough effect; inconclusive = small, poorly fitted or top-dose-only effect, or another doubt; inactive = no such curve, though single readings can be large; an effect the other way counts as inactive or inconclusive. Potency is the fitted concentration of half-maximal effect.

SMILES	Rab9 promoter act	FLuc counter	SMN2 splice up	NPC1 prom act	ELG1 genotoxic
COc1cc(C2Nc3cccc4cccc(c34)N2)cc(OC)c1OC(C)=O	2%	17µM*	4%	-2%	5%
CCOc1cc(/C=C2/C(=N)N3C(=NC2=O)SN=C3S(C)(=O)=O)ccc1OS(=O)(=O)c1ccccc1	5%	?	.	0%	5%
C/C(=N/NC(=O)c1cccs1)c1ccc(NC(=O)COc2ccc(Cl)cc2Cl)cc1	-12%	-9%	3%	-8%	8%
COc1ccc(-c2nc(-c3ccccn3)no2)cc1	0.04µM*	0.095µM*	.	0.1µM*	?
Cc1nc(-c2cccc3ccccc23)ccc1C(=O)O	1%	0%	16%	0%	-1%
Cn1cnnc1Sc1cc(N2CCN(S(=O)(=O)c3ccccc3)CC2)ccc1[N+](=O)[O-]	1%	4%	4%	2%	3%
Cc1ccc(/C=C2/Sc3ccc(C(=O)NCCN4CCOCC4)cc3NC2=O)cc1	1%	?	.	-3%	4%
CCNC(=S)N/N=C/c1cccc(OCc2c(F)cccc2Cl)c1	-7%	17µM*	-53%	3%	-4%
Cc1c(NC(=O)Nc2ccc3c(c2)OCO3)cccc1[N+](=O)[O-]	?	?	.	3.2µM*	14%
COc1cccc(/C=N/Nc2nc3ccccc3[nH]2)c1OC	2.5µM*	5.4µM*	.	4µM*	-20%
CN1CCc2c(sc(/N=C/c3c[nH]c4ccccc34)c2C#N)C1	2.8µM*	1.3µM*	.	17%	?
CCC(Sc1ncnc2c1nnn2-c1ccc(F)cc1)C(=O)OC (centres undefined)	?	5.4µM*	7%	?	?
CCN(CC)c1ccc2cc(-c3nc(-c4ccc(Cl)cc4Cl)cs3)c(=O)oc2c1	.	-1%	.	.	.
COc1cccc(NC(=O)C(=O)NCCCn2ccnc2)c1	8%	?	16%	-1%	22%
COc1ccc(CCNC(=O)CC(Cc2ccc(C)cc2)C(=O)O)cc1OC (centres undefined)	-3%	3%	.	1%	1%
O=c1[nH]cnc2c1c(-c1ccccc1)cn2-c1cccc(Cl)c1	-6%	4%	.	8%	9%
Cc1cccc(-c2cc(C(=O)NCCCn3ccnc3)c3ccccc3n2)c1	-3%	15µM*	-12%	-1%	2%
CCCS/C(N)=N/N=C/c1cc(C)ccc1O	?	2.4µM*	-14%	3.2µM*	6.5µM*
Cc1ccc2nc(-c3ccc(NC(=O)Cc4cccs4)cc3)[nH]c2c1	1µM*	1.3µM*	2.5µM*	2µM*	?
CCCNC(=O)CC1Sc2ccccc2NC1=O (centres undefined)	-4%	-1%	6%	-5%	-4%
CN(C)C(=O)COC(=O)/C=C/c1cn(-c2ccccc2)nc1-c1cccs1	0%	19µM*	7%	-3%	-5%
Cc1cc(C)n2cc(COc3ccc4ccccc4c3)nc2n1	1.1µM*	2.4µM*	13µM*	1.8µM*	?
CCN(Cc1ccccc1)C(=O)CN1C(=O)c2ccccc2C1=O	-2%	0%	.	-4%	3%
Clc1ccc2ccc3cccnc3c2n1	-9%[1.84 µM]	-3%	.	1%	-1%
CCOC(=O)C1=C(C)N=C2SCCC(=O)N2C1c1ccc(OC)cc1 (centres undefined)	1%	0%	?	-6%	1%
SMILES	Rab9 promoter act	FLuc counter	SMN2 splice up	NPC1 prom act	ELG1 genotoxic
CC(=O)Nc1sc2c(c1C#N)CCC(C)C2 (centres undefined)	11%	?	-4%	10%	10%
COc1ccc(C2C3=C(N=C4SCC(=O)N42)c2ccccc2CC3)cc1 (centres undefined)	23%	11µM*	-5%	29%	?
O=C(Nc1ccc(C(=O)Oc2ccccc2)c(O)c1)c1ccco1	2.2µM*	7.6µM*	?	?	?
Cc1cccnc1Nc1nc(-c2ccccn2)cs1	-1%	?	.	?	5.8µM*
O=C(Nc1nc2ccc(Cl)cc2s1)c1ccc(Br)o1	1.1µM*	2.4µM*	11µM*	3.5µM*	?
CC1CCCN(C(=O)CSc2nc3ccccc3o2)C1 (centres undefined)	3.2µM*	17µM*	19%	2.5µM*	?
Cc1ccc(/C=N/NC(=O)c2c[nH]c3ccccc23)s1	0.56µM*	7.6µM*	13µM*	1.6µM*	14%
CCO[C@H]1OC(C(=O)O)=C[C@@H](c2ccc(C(F)(F)F)cc2)[C@@H]1CCCO	3%	0%	.	-3%	1%
COc1ccc(/C=C/C(=O)NC(=S)N2CCN(c3ccccn3)CC2)cc1	0%	13µM*	.	6%	10%
S=c1[nH]nc(CSCCOc2ccccc2)o1	-3%	-18%	.	-1%	1%
CCCn1cnc2cc(NC(=O)c3ccco3)ccc21	2.8µM*	?	.	3.5µM*	2.9µM*
Cc1ccc2nc(-c3ccc(NC(=S)NC(=O)C(C)C)cc3)sc2c1	1.8µM*	3.8µM*	.	0.4µM*	9.2µM*
COc1ccc(/C=C/C(=O)Nc2ccc(-n3nncc3-c3ccc(OC)c(OC)c3)cc2)cc1OC	-5%	7%	?	-3%	0%
Cc1ccc(C)c(OCc2cc(C(=O)N3CCc4sccc4C3)no2)c1	0%	0%	.	-3%	-11%
CCOc1ccc(CCNC(=O)Nc2ccccc2C)cc1OCC	-2%	0%	.	-3%	-3%
CCOc1ccccc1Nc1ncnc2c1cnn2-c1ccccc1	0%	-13%	-6%	-1%	-5%
O=C(CSc1nc2ccccc2o1)Nc1nc(-c2ccccc2)cs1	2%	21µM*	?	15%	?
CN(c1nc(-c2ccc(Br)cc2)cs1)C1CCS(=O)(=O)C1 (centres undefined)	?	24µM*	18%	?	5%
COc1cc(CN2CCc3nc(Nc4ccc5c(c4)OCCO5)ncc3C2)cc(OC)c1OC	.	15µM*	.	.	.
COc1ccc(NC(=O)/C=C/c2ccc3c(c2)OCO3)cc1	3.2µM*	2.7µM*	18µM*	?	?
O=C(NCCN1CCOCC1)Nc1ccc(Cl)cc1	-2%	-3%	7.1µM*	6%	-5%
Cc1cc(NC(=O)CCC2CCCCC2)no1	16%	?	19%	19%	12%
CCCC(=O)NCC(c1cccs1)S(=O)(=O)c1ccc(Cl)cc1 (centres undefined)	3%	0%	.	-12%	0%
Cc1ccc(C(=O)Nc2nc3ccc(S(C)(=O)=O)cc3s2)o1	2.5µM*	3µM*	4µM*	2.8µM*	?
CC(C)(C)c1ccc(C(=O)N2CCN(C(=O)C3CCCCC3)CC2)cc1	1%	2%	.	0%	-14%
COc1cc(NC(=O)C2CC2)c(OC)cc1NC(=O)c1ccco1	-1%	1%	.	-4%	-1%
COc1ccc(/C=N/NC(=O)c2cc3c(OC)ccc(OC)c3[nH]2)cc1O	-6%	11µM*	.	-19%	-5%
CCOC(=O)c1c(C)[nH]c(N=Nc2ccc(C)cc2C)c1C	0.25µM*	15µM*	11%	?	?
CCOC(=O)c1ccc(-n2ccnc2)c(NC(=O)c2cccc(Br)c2)c1	2%	-1%	6%	-3%	2%
